# Experimental data: PubChem BioAssay AID1159580 (chemical genetic matrix, 2015)
# Where “and” joins values, the source holds several entries; their conditions need not be identical. Equal values may be shown once. Hit rate of the full screen: of about 5,500 compounds, about 2,000 (36%) were called active. About 18% were inconclusive and are not listed. The list shows a part of the results. Unmarked numbers belong to inactive results. Rule as the data show it: active = normalized growth mostly below about 0.91 (no sharp cut-off); inconclusive = no clear call, values can overlap the other calls; inactive = mostly above about 0.92.
# Assay: chemical genetic growth profiling, strain panel (AID 1159580);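 also: tested at 20 µM; growth read once vehicle control cultures reached saturation at 30 °C; 1 = growth at the plate median or of vehicle wells; lower values mean less growth of the strain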
# Details: S. cerevisiae deletion strains, growth OD
compound,measurement,setting,value
O=C1OC(c2ccc(O)cc2)(c2ccc(O)cc2)c2ccccc21,normalized growth,"locus YAL013W, strain DEP1, active compounds read low",0.999
same,normalized growth,"locus YAL021C, strain ccr4, active compounds read low",0.977
same,normalized growth,"locus YAL026C, strain drs2, active compounds read low",0.978
same,normalized growth,"locus YAL030W, strain snc1, active compounds read low",0.994
same,normalized growth,"locus YBL061C, strain skt5, active compounds read low",0.984
same,normalized growth,"locus YBR009C, strain hhf1, active compounds read low",0.988
same,normalized growth,"locus YBR021W, strain FUR4, active compounds read low",1.01
same,normalized growth,"locus YBR023C, strain chs3, active compounds read low",0.994
same,normalized growth,"locus YBR171W, strain sec66, active compounds read low",0.981
same,normalized growth,"locus YBR229C, strain ROT2, active compounds read low",0.997
same,normalized growth,"locus YBR231C, strain swc5, active compounds read low",0.974
same,normalized growth,"locus YBR279W, strain paf1, active compounds read low",0.988
same,normalized growth,"locus YCL011C, strain gbp2, active compounds read low",0.968
same,normalized growth,"locus YCL016C, strain dcc1, active compounds read low",1.01
same,normalized growth,"locus YCL029C, strain bik1, active compounds read low",0.972
same,normalized growth,"locus YCL061C, strain MRC1, active compounds read low",1
same,normalized growth,"locus YCL069W, strain vba3, active compounds read low",0.969
same,normalized growth,"locus YCR088W, strain abp1, active compounds read low",1
same,normalized growth,"locus YDL005C, strain med2, active compounds read low",0.97
same,normalized growth,"locus YDL035C, strain GPR1, active compounds read low",0.986
same,normalized growth,"locus YDL040C, strain nat1, active compounds read low",0.986
same,normalized growth,"locus YDL074C, strain BRE1, active compounds read low",0.98
same,normalized growth,"locus YDL101C, strain DUN1, active compounds read low",0.98
same,normalized growth,"locus YDL134C, strain PPH21, active compounds read low",0.989
same,normalized growth,"locus YDL185W, strain tfp1, active compounds read low",0.954
same,normalized growth,"locus YDL192W, strain arf1, active compounds read low",0.974
same,normalized growth,"locus YDR001C, strain nth1, active compounds read low",0.965
same,normalized growth,"locus YDR069C, strain doa4, active compounds read low",0.959
same,normalized growth,"locus YDR101C, strain arx1, active compounds read low",0.973
same,normalized growth,"locus YDR137W, strain rgp1, active compounds read low",0.976
same,normalized growth,"locus YDR150W, strain NUM1, active compounds read low",1
same,normalized growth,"locus YDR159W, strain sac3, active compounds read low",0.969
same,normalized growth,"locus YDR162C, strain NBP2, active compounds read low",0.992
same,normalized growth,"locus YDR195W, strain ref2",0.973
same,normalized growth,"locus YDR297W, strain sur2, active compounds read low",0.996
same,normalized growth,"locus YDR318W, strain mcm21, active compounds read low",0.949
same,normalized growth,"locus YDR334W, strain swr1, active compounds read low",0.897 (active)
same,normalized growth,"locus YDR335W, strain msn5, active compounds read low",0.97
same,normalized growth,"locus YDR388W, active compounds read low",0.973
same,normalized growth,"locus YDR392W, strain spt3, active compounds read low",0.958
same,normalized growth,"locus YDR502C, strain sam2, active compounds read low",0.96
same,normalized growth,"locus YEL003W, strain gim4, active compounds read low",0.964
same,normalized growth,"locus YEL037C, strain rad23, active compounds read low",0.983
same,normalized growth,"locus YEL061C, strain CIN8 (second series), active compounds read low",0.962
same,normalized growth,"locus YEL061C, strain CIN8, active compounds read low",0.996
same,normalized growth,"locus YER015W, strain faa2, active compounds read low",0.977
same,normalized growth,"locus YER016W, strain bim1, active compounds read low",0.984
same,normalized growth,"locus YER110C, active compounds read low",0.971
same,normalized growth,"locus YER111C, strain swi4, active compounds read low",0.995
same,normalized growth,"locus YER155C, strain BEM2 (second series), active compounds read low",0.826 (active)
same,normalized growth,"locus YER155C, strain BEM2, active compounds read low",0.994
same,normalized growth,"locus YER167W, strain BCK2, active compounds read low",0.997
same,normalized growth,"locus YFR010W, strain ubp6, active compounds read low",0.975
same,normalized growth,"locus YGL078C, strain dbp3, active compounds read low",0.984
same,normalized growth,"locus YGL086W, strain mad1, active compounds read low",0.992
same,normalized growth,"locus YGL167C, strain pmr1, active compounds read low",0.983
same,normalized growth,"locus YGL173C, strain kem1, active compounds read low",0.996
same,normalized growth,"locus YGL227W, strain vid30, active compounds read low",0.987
same,normalized growth,"locus YGL240W, strain doc1, active compounds read low",0.965
same,normalized growth,"locus YGL248W, strain PDE1, active compounds read low",0.996
same,normalized growth,"locus YGL253W, strain hxk2, active compounds read low",0.969
same,normalized growth,"locus YGR135W, strain pre9, active compounds read low",0.964
same,normalized growth,"locus YGR252W, strain gcn5, active compounds read low",1.03
same,normalized growth,"locus YHR013C, strain ard1, active compounds read low",0.954
same,normalized growth,"locus YHR027C, strain rpn1, active compounds read low",0.982
same,normalized growth,"locus YHR030C, strain SLT2, active compounds read low",0.986
same,normalized growth,"locus YHR079C, strain IRE1 (second series), active compounds read low",0.96
same,normalized growth,"locus YHR079C, strain IRE1, active compounds read low",0.953
same,normalized growth,"locus YHR094C, strain hxt1, active compounds read low",0.971
same,normalized growth,"locus YHR129C, strain ARP1, active compounds read low",0.995
same,normalized growth,"locus YHR142W, strain chs7, active compounds read low",0.977
same,normalized growth,"locus YHR200W, strain rpn10, active compounds read low",0.967
same,normalized growth,"locus YIL066C, strain RNR3, active compounds read low",0.996
same,normalized growth,"locus YIL073C, strain SPO22, active compounds read low",0.844
same,normalized growth,"locus YIL125W, strain kgd1, active compounds read low",0.956
same,normalized growth,"locus YIR030C, strain dcg1, active compounds read low",0.985
same,normalized growth,"locus YJL092W, strain hpr5, active compounds read low",0.995
same,normalized growth,"locus YJL095W, strain BCK1 (second series), active compounds read low",0.977
same,normalized growth,"locus YJL095W, strain BCK1, active compounds read low",1.04 and 0.981
same,normalized growth,"locus YJL115W, strain asf1, active compounds read low",0.972
same,normalized growth,"locus YJL129C, strain trk1, active compounds read low",0.949
same,normalized growth,"locus YJL134W, strain LCB3, active compounds read low",0.988
same,normalized growth,"locus YJL154C, strain vps35, active compounds read low",0.972
same,normalized growth,"locus YJL164C, strain tpk1, active compounds read low",0.987
same,normalized growth,"locus YJL166W, strain qcr8, active compounds read low",0.983
same,normalized growth,"locus YJL168C, strain set2, active compounds read low",0.974
same,normalized growth,"locus YJL187C, strain SWE1 (second series), active compounds read low",0.991
